POLB inh: blocks human DNA polymerase beta activity. P06746. Pol beta primer extension/strand displacement, fluorescence kinetic. Potency, µM (top dose mostly 114 µM), most hits filed as inhibitors. 340,000 compounds, 1.3% hits
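Pol beta (10 nM) was preincubated with compound for 15 min at room temperature. The reaction was then started with 50 nM substrate and read immediately and after a further 10 min at room temperature.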
PI5P4K alpha inh: PI5P4K alpha (human) kinase inhibition | PI5P4Kalpha enzyme, ADP-Glo luminescence, 60 min; active compounds read low | max response, % | 330,000 compounds, 1.2% hits; active means max response of -50% or lower; inconclusive means between -30% and -50%; inactive means -30% or higher; further: value at the top dose of about 77 µM
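Reactions run in 0.038 M HEPES pH 7.4, 0.28 mM EGTA, 0.1% CHAPS and 5% DMSO, with PI5P4Kalpha, substrate, compound and 5 microM ATP final, one hour at room temperature. Readout is ADP-Glo luminescence.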
Pol eta inh: inhibitors of human DNA polymerase eta | Potency, µM (doses to about 114 µM), most hits filed as inhibitors | 390,000 compounds, 1.2% hits | Q9Y253 | recombinant Pol eta, fluorescent DNA replication assay
Target sequence (Q9Y253 whole entry, looked up): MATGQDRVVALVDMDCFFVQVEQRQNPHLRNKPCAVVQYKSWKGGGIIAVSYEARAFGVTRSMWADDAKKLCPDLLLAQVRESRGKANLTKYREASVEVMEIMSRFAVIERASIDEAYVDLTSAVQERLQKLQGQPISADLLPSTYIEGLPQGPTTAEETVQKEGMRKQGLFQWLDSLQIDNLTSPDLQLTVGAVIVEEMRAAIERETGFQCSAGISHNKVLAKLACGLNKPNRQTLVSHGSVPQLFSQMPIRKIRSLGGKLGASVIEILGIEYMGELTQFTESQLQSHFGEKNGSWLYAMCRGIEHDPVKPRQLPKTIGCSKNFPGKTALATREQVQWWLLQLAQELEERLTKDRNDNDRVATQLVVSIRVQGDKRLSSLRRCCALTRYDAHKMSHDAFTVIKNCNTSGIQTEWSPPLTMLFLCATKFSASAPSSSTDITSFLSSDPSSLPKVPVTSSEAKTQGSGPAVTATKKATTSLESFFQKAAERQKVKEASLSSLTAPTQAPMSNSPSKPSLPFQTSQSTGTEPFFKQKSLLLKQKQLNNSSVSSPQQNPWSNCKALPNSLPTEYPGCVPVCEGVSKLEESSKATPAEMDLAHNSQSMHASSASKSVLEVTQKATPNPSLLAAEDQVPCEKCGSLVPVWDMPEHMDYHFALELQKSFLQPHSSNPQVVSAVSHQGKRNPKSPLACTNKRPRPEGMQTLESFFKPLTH
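Fluorescent replication assay: 50 nM final substrate added after a 15 min room-temperature compound preincubation with 10 nM enzyme. Signal taken at 0 min and again at 10 min.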
FEN1 inhibitor: blocks human flap endonuclease 1; P39748; Recombinant FEN1 flap cleavage, fluorescence, 15 min; Potency, µM (highest dose often 114 µM), usual class: inhibitors; 390,000 compounds, 0.35% hits; AID 588795; further: nearly all actives have a fitted effect of over 65% in size
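FEN1 at 10 nM, compound pretreatment for 15 min (room temperature), 50 nM final substrate to initiate; endpoint reads at 0 and 15 min; DMSO-only plates used as vehicle background.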
Pol kappa inh: inhibitors of human DNA polymerase kappa; Q9UBT6; purified Pol kappa, fluorescent DNA synthesis assay, 10 min; Potency, µM (top dose mostly 107 µM), usual class: inhibitors; 400,000 compounds, 0.53% hits; AID 588579
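10 nM Pol kappa was preincubated with compounds for 15 min at room temperature. Reaction started with 50 nM (final) substrate. Fluorescence read kinetically at 0 and 10 min.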
POLI inh: blocks human DNA polymerase iota activity. Q9UNA4. Pol iota fluorescent replication assay, 10 min. Potency, µM (top dose mostly 115 µM), hits mostly inhibitors. 390,000 compounds, 1% hits. AID 588590
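Pol iota at 10 nM preincubated 15 min with compounds at room temperature; reaction started with fluorescent substrate, 50 nM final. Fluorescence read kinetically at 0 and 10 min; buffer-only wells as negative control.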
Hits are given with their value; i = inactive; ? = inconclusive; nt = not tested or not shown; ! = not confirmed by another sample; [ ] = remark or other dose. Compounds with a hit are over-represented: about 2.8% of the library has one in this group of screens. Unless noted, the call rests on the fitted dose curve; in most records, active means well fitted curve in the direction sought with a large enough effect; inconclusive means small, poorly fitted or top-dose-only effect, or another doubt; inactive means no such curve, though single readings can be large; an effect the other way counts as inactive or inconclusive.

SMILES | POLB inh | PI5P4K alpha inh | Pol eta inh | FEN1 inhibitor | Pol kappa inh | POLI inh
O=C(CN1C(=O)CCc2cc(S(=O)(=O)N3CCOCC3)ccc21)NCc1ccc(F)cc1 | i | nt | i | i | i | i
O=Cc1cc2ccccc2cc1O | nt | nt | nt | i | i | i
COCCCN1C(=O)c2ccc(C(=O)NCCc3ccccc3)cc2C1=O | i | i | i | i | i | i
CCNc1nc(NCC)n2c(SCC(=O)Nc3cccc(F)c3)nnc2n1 | nt | i | ? | i | ? | 45µM
O=Cc1cccc(Oc2ncccn2)c1 | i | i | i | i | i | i
O=C(O)CN1C(=O)/C(=C\c2cccc(OCc3ccccc3)c2)SC1=S | i | i | i | i | i | i
O=C(NCc1ccccc1Cl)c1cc(C(=O)C2CC2)c[nH]1 | i | i | i | i | i | i
CCCCC1=CC2=C(c3ccco3)C(=O)C(C)(OC(=O)c3ccc(OC)cc3)C(=O)C2=CN1Cc1ccco1 (centres undefined) | 10µM | i | i | i | 50µM | 4µM
Cc1ccc(Sc2c(C)nn(-c3ccccc3)c2OC(=O)CC(C)C)cc1 | i | nt | nt | i | i | ?
Cc1ncc(CN2CCCC(C(=O)Nc3ccc(-c4ccco4)cc3)C2)cn1 (centres undefined) | i | i | ? | i | ? | 31.6µM
COc1cc(OC)cc(C(=O)OCC(=O)c2cc(C)n(CC3CCCO3)c2C)c1 (centres undefined) | nt | i | i | i | i | i
Cc1ccc(C)c(OCC(=O)Nc2ccc(S(=O)(=O)Nc3onc(C)c3C)cc2)c1 | i | i | i | i | i | i
CCOc1ccccc1C(=O)N1CCCCC1CCN1CCOCC1 (centres undefined) | i | nt | i | i | i | i
COCCNC(=O)C(NC(=O)C1CCC(C)CC1)C(C)C (centres undefined) | i | i | i | i | i | i
Cc1ccc(-n2c(O)c(/C=N/Nc3ccc(S(=O)(=O)N4CCOCC4)cc3[N+](=O)[O-])c3ccccc3c2=O)c(C)c1 | 79µM | ? | 45µM | i | i | ?
O=S1(=O)CCN2N=C(C3CC3)SC2=N1 | i | i | i | i | i | i
CCCCC(CC)CO (centres undefined) | nt | i | i | i | i | ?
CC(C)(Oc1ccc(Cl)cc1)C(=O)NC1CC1 | nt | i | i | i | i | i
CCOC1=C2[C@@H](CN(S(=O)(=O)c3ccc(C)cc3)[C@H]2c2ccccc2Cl)[C@H]2C(=O)NC(=O)[C@H]2C1 | nt | i | nt | nt | nt | nt
CCc1ccc(C2C(C#N)=C(N)SC(N)=C2C#N)cc1 | i | nt | i | i | i | ?
CC1(c2nnc(Cc3ccccc3)o2)CC(c2ccccc2[N+](=O)[O-])=NO1 (centres undefined) | nt | -51 | i | i | i | i
C(=N\Nc1ccc2nncn2n1)/c1ccco1 | i | i | i | i | i | i
CCC(=O)OC1(C)C(=O)C=C2C=C(c3ccsc3)OC=C2C1=O (centres undefined) | 50µM | -73 | 50µM | 40µM | 50µM | 18µM
O=C(O)c1ccc2c(=O)n3c(nc2c1)/C(=C/c1cccc(Cl)c1Cl)CCCC3 | i | -73 | i | i | i | i
O=C1OC(c2ccc(F)cc2)=C/C1=C\c1ccc([N+](=O)[O-])o1 | 7.1µM | nt | nt | nt | nt | nt
SMILES | POLB inh | PI5P4K alpha inh | Pol eta inh | FEN1 inhibitor | Pol kappa inh | POLI inh
O=C(COC(=O)CNC(=O)c1ccc2c(c1)OCO2)Nc1ncc(Cl)cc1Cl | i | i | i | i | i | i
Cc1cc(=O)[nH]c(-n2[nH]c3c(c2=O)CCCC3)n1 | i | nt | i | i | i | 14µM
COc1ccc(CNC(=O)c2ccc3c(c2)CCN3S(=O)(=O)c2ccccc2)cc1 | i | nt | i | i | i | i
Cc1ccc(-c2cc(-c3ccccc3)c(C#N)c(N)n2)o1 | i | -58 | i | i | i | i
CCN(CC)c1ccc(-c2sc(Nc3ccccc3)n[n+]2-c2ccc(F)cc2)cc1 | i | i | i | i | i | ?
Cc1[nH][nH]c(=O)c1C(c1c(C)[nH][nH]c1=O)c1cn(Cc2ccc(Cl)c(Cl)c2)c2ccccc12 | i | ? | ? | i | i | 2.5µM
CCOc1ccccc1NC(=O)Cn1c(=O)n(CCCC(=O)NCCOC)c(=O)c2cc(OC)c(OC)cc21 | i | nt | i | i | ? | 89.1µM
O=C(COC(=O)c1ccc([N+](=O)[O-])s1)Nc1ccc(Cl)cn1 | ? | ? | i | i | i | ?
CC(Sc1nnc2ccccn12)C(=O)Nc1ccc2c(c1)OCO2 (centres undefined) | i | i | i | i | i | i
CC(/C=N/n1c(-c2ccco2)n[nH]c1=S)=C\c1ccco1 | 28µM | i | ? | i | i | ?
O=C(O)CCc1ccc(-c2cccs2)n1-c1ccc(C(=O)O)cc1 | ? | i | 31.6µM | i | ? | ?
CS(=O)(=O)c1ccc(Cn2c3c(c4cc(F)cc(F)c42)CCC[C@H]3CC(=O)O)cc1 | nt | nt | nt | nt | i[19.4 µM] | nt
O=C(Nc1nc2c(s1)CCCC2)c1ccc(Br)s1 | i | nt | i | i | i | 79µM
O=C(O)[C@@H]1[C@H]2C[C@H]3c4[nH]c5ccccc5c4CCN3C[C@@H]2CC[C@@H]1O | nt | i | 79µM | ? | ? | ?
COC(=O)CCC(=O)OC1(C)C(=O)C=C2C=C(C3CC3)N(C3CC3)C=C2C1=O (centres undefined) | i | i | i | i | i | 14µM
Oc1c(Cl)cc(Cl)cc1/C=C/c1ccc2cccc(O)c2n1 | 28µM | i | i | i | i | i
O=C1C(C=Nc2ccccc2O)=C(O)c2ccccc21 | 35µM | nt | i | i | i | i
Cc1cc(C)nc(NC(=O)/C=C/c2ccccc2Cl)n1 | i | i | i | i | i | i
Cc1ccnc(NS(=O)(=O)c2ccc(N3C(=O)c4c(Cl)c(Cl)c(Cl)c(Cl)c4C3=O)cc2)n1 | i | i | 79.4µM | i | i | i
CCCc1cc(C(=O)Nc2ccc(CC)cc2)no1 | i | i | i | i | i | i
CCc1cc(OCCCSc2nc(C)cc(=O)[nH]2)ccc1Cl | ? | nt | i | i | i | i
CCNc1nc(NCC)n2c(SCC(=O)Nc3ccccc3C(F)(F)F)nnc2n1 | nt | i | ? | i | ? | 79µM
COc1ccc(OC)c(NC(=O)CCn2c(=S)[nH]c3ccccc3c2=O)c1 | i | i | i | i | i | i
Cc1ccc(C(=O)CC(SCC(=O)O)c2ccc([N+](=O)[O-])cc2)cc1 (centres undefined) | i | i | i | i | i | 10µM
CCNc1ccccc(C(=O)/C=C/c2ccc3c(c2)OCO3)c1=O | 56.2µM | -55.9 | 10µM | ? | 25.1µM | ?
CC(C)(C)n1ncc2c(=O)n(Cc3c(Cl)ccc(Cl)c3Cl)cnc21 | nt | nt | nt | i | i | i
COc1ccc(S(=O)(=O)NCCSCc2ccco2)cc1OC | 40µM | nt | ? | i | i | 45µM
COC(=O)/C=C/C(=O)Nc1ccc(O)c(Cl)c1 | i | -59 | ? | i | i | i
O=C(O)c1ccc(O)c(O)c1 | 25.1µM | i | i | i | i | ?
